The full list was thinned out, with hits kept by preference.
NPSR antagonist: qHTS Assay for Antagonists of the Neuropeptide S Receptor: cAMP Signal Transduction | AID 1461, 2008 | CHO-NPSR cells, cAMP TR-FRET, antagonist mode | Potency, µM (series often up to 38.3 µM), actives largely listed as inhibitors | actives 1% (n = 220,000); further: nearly all actives have a fitted effect of over 50% in size
Target sequence (Q6W5P4 whole entry, looked up): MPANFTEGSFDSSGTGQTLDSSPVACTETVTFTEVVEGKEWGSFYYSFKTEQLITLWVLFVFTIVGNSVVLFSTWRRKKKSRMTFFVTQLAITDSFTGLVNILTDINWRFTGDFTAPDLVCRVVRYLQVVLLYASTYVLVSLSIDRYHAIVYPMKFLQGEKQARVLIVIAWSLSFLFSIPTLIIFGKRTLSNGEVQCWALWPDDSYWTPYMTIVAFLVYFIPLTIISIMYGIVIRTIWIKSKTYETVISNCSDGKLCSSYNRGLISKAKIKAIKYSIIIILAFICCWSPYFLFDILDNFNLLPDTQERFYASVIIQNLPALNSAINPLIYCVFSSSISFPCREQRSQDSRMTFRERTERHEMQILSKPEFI
IMPase inh: qHTS Assay for Identifying the Cell-Membrane Permeable IMPase Inhibitors | Inositol monophosphatase 1 (Rattus norvegicus), P97697 | CHO-M1 cells, IP1 accumulation, HTRF TR-FRET ratio | inhibition (IP1 accumulation), % at 46.1 µM | 120,000 tested, under 10 active | AID 901, 2007; active means well fitted curve in the direction sought with a large enough effect in the signal ratio, not every such curve was filed as active; inconclusive means small, poorly fitted or top-dose-only effect, or a change in a side signal; inactive means no such curve, though single readings can be large or run the other way; the % refers to the signal ratio;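 further: cells stimulated with carbachol in lithium chloride buffer; higher means more IMPase inhibition seen as more IP1 and lower FRET ratio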
Target sequence (P97697 whole entry, looked up): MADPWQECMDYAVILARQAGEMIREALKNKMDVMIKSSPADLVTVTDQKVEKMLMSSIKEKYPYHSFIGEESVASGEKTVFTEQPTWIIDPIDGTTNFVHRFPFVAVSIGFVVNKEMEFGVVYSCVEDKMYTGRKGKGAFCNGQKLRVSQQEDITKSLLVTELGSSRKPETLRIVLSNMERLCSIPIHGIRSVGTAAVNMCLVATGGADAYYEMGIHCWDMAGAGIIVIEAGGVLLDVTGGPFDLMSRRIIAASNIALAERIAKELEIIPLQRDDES
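CHO-M1 cells (CHO stably expressing M1 receptor), compound up to 46 uM final, stimulated with carbachol (50 uM as added) in buffer with 50mM LiCl, pH 7.4, 30 min at 37C. Cytosolic IP1 read by TR-FRET; AC50 from Hill fits.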
IMPase Li cell: qHTS Assay for Identifying the Cell-Membrane Permeable IMPase Inhibitors: Potentiation with Lithium; AID 1457, 2008; actives 0.35% (n = 210,000); CHO-M1 cells, IP1 TR-FRET (IP-One), carbachol + lithium; Potency, µM (series often up to 59.4 µM), hits mostly inhibitors;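 further: IP1 builds up when IMPase is blocked and the TR-FRET signal falls; nearly all actives have a fitted effect of over 50% in size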
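Test compounds were applied to CHO-M1 cells previously cultured for 16–30 h at 2000 per well. A small lithium amount accompanied them; after 30 min at 37C, IP1 was quantified by TR-FRET.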
Numbers stand for hits; [ ] = remark or other dose. Unless noted, the call rests on the fitted dose curve; in most records, active means well fitted curve in the direction sought with a large enough effect; inconclusive means small, poorly fitted or top-dose-only effect, or another doubt; inactive means no such curve, though single readings can be large; an effect the other way counts as inactive or inconclusive.

Cc1ccc(C)c2[nH]c(=O)c(CN(Cc3ccco3)S(=O)(=O)c3ccc4c(c3)OCCO4)cc12 was read as NPSR antagonist inactive, IMPase inh inactive and IMPase Li cell inactive.
For O=C1C(Cl)=C(Nc2ccc3cn[nH]c3c2)C(=O)c2ccccc21 the results were NPSR antagonist 6.3µM.
COc1ccc(OC)c(/C=C/C(=O)NC2=NCCS2)c1 was read as NPSR antagonist inactive and IMPase Li cell 11µM.
`CC(=O)OCC(=O)C1(O)CCC2C3CCC4=CC(=O)C=CC4(C)C3C(O)CC21C` (centres undefined) gave NPSR antagonist inactive.
Cc1nc(N/N=C/c2ccccn2)sc1C was read as NPSR antagonist 4µM and IMPase Li cell inactive.
CN(C)c1ncc2nc(-c3ccc(Cl)cc3)c(=O)n(Cc3ccc(F)cc3)c2n1 was read as IMPase Li cell inactive.
Fc1cccc(CSc2ncnc3c2ncn3[C@H]2CCCS2)c1 was read as IMPase Li cell inactive.
For Nc1c(O)ccc2c1C(=O)c1ccccc1C2=O the results were NPSR antagonist 10µM, IMPase inh inconclusive and IMPase Li cell inactive.
For Cc1cc(NC(=O)CSc2nc3ccccc3c(=O)n2-c2ccccc2)no1 the results were NPSR antagonist inactive, IMPase inh inactive and IMPase Li cell 7.08µM.
`Cc1noc(C)c1CSc1nc2sc(C)c(C)c2c(=O)n1-c1ccccc1` gave NPSR antagonist inactive, IMPase inh inactive and IMPase Li cell inactive.
CN(C)CCCNC(=S)Nc1ccc(-c2ccccc2)cc1 was read as NPSR antagonist inactive.
Cc1ccccc1OCc1nc(-c2ccc(NC(=O)c3ccc4c(c3)OCO4)cc2)no1 was read as NPSR antagonist 10µM, IMPase inh inactive and IMPase Li cell inactive.
Screening O=C(Nc1ccc2cn[nH]c2c1)c1c(Cl)cccc1Cl returned NPSR antagonist inactive, IMPase inh inactive and IMPase Li cell inactive.
Screening CCCCCn1nnc2c(=O)oc3ccccc3c21 returned NPSR antagonist inactive and IMPase Li cell inactive.
CC(=O)c1sc(N/N=C2\CC3CC2C(C)C3(C)C)nc1C (centres undefined) was read as NPSR antagonist inactive and IMPase Li cell inactive.
Cc1ccccc1OCc1nc(-c2ccc(NC(=O)c3ccco3)cc2)no1 was read as NPSR antagonist inactive, IMPase inh inactive and IMPase Li cell inactive.
Cn1c(=O)c(-c2cccc(C#N)c2)nc2cnc(Oc3ccccc3)nc21 was read as IMPase Li cell inactive.
O=C(O)c1cc2c(cc1S(=O)(=O)O)[C@H]1[C@@H](C3[C@H]2[C@@]2(Cl)C(Cl)=C(Cl)C3(Cl)C2(Cl)Cl)[C@]2(Cl)C(Cl)=C(Cl)C1(Cl)C2(Cl)Cl (some centres undefined) was read as IMPase Li cell inactive.
`O=c1c2sccc2nc(SCc2cc(=O)n3ccccc3n2)n1Cc1ccccn1` gave NPSR antagonist inactive and IMPase Li cell inactive.
Screening CCC(=O)Oc1ccc(C(=O)Nc2ccc3c(c2)OCO3)cc1 returned NPSR antagonist inactive and IMPase Li cell inactive.
For CC(CCc1ccccc1)NC(=O)CSc1ccccn1 (centres undefined) the results were NPSR antagonist inactive and IMPase Li cell inactive.
For COc1ccc(-c2nc3cnc(N(C)C)nc3n(-c3ccccc3)c2=O)cc1 the results were IMPase Li cell inactive.
For CCCc1nc2ccccc2c(C(=O)OCC(=O)Nc2ccc(S(=O)(=O)N3CCOCC3)cc2)c1CC the results were NPSR antagonist 10µM, IMPase inh inactive and IMPase Li cell inactive.
Cc1cc(C2N=C(N)Nc3nc4ccccc4n32)c(C)n1-c1ccccc1Cl (centres undefined) was read as NPSR antagonist inactive, IMPase inh inactive and IMPase Li cell inactive.
`CC(=O)O[C@]1(C(C)=O)CC[C@H]2[C@@H]3C[C@H](C)C4=CC(=O)CC[C@]4(C)[C@H]3CC[C@@]21C` gave NPSR antagonist 2.5µM and IMPase Li cell inactive.
For CN1CCN(c2cc(-c3ccccc3)nc3cc(-c4ccc(F)cc4)nn23)CC1 the results were NPSR antagonist inconclusive, IMPase inh inactive and IMPase Li cell inactive.
`Cc1ccc2nc(/C(C#N)=C\c3ccc(N4CCOCC4)o3)[nH]c2c1` gave NPSR antagonist inactive, IMPase inh inactive and IMPase Li cell inactive.
Cc1cccc(CN2C(=O)N/C(=C/c3cc(C)n(-c4cc(C)ccn4)c3C)C2=O)c1 was read as NPSR antagonist 16µM, IMPase inh inconclusive and IMPase Li cell inactive.
CC(N)=Nc1ccc([N+](=O)[O-])cc1 was read as NPSR antagonist inactive and IMPase Li cell inactive.
For Cc1[nH]c2ccc(F)cc2c1CCN(Cc1cccnc1)C(=S)Nc1ccc(F)cc1 the results were NPSR antagonist 10µM and IMPase Li cell inactive.
Screening Cc1nnc(NC(=O)CSc2nc(C(C)C)nc3ccccc23)s1 returned NPSR antagonist inactive, IMPase inh inconclusive and IMPase Li cell 7.94µM.
Screening CCNC(=S)N1CCN(CC)CC1 returned NPSR antagonist inactive and IMPase Li cell inactive.
`CCC1=NN2C(=N)/C(=C\c3ccc(OCc4cc(=O)n5nc(CC)sc5n4)c(OC)c3)C(=O)N=C2S1` gave NPSR antagonist inactive and IMPase Li cell inactive.
`COc1cc2c(cc1OC)[C@H](C)N(CC1C(=O)O[C@@H]3C[C@@]4(C)CCC[C@H](C)[C@@]45OC5[C@H]13)CC2` (some centres undefined) gave IMPase Li cell inactive.
For Cc1cc(/C=N/n2cnnc2)c(C)n1-c1ccc(OCc2ccc(Cl)cc2)cc1 the results were NPSR antagonist 10µM, IMPase inh inactive and IMPase Li cell inactive.
`O=C(O)NCc1ccccc1` (tested in a mixture with another compound) gave IMPase Li cell inactive.
O=c1oc2cc(O)ccc2c2ccccc12 was read as NPSR antagonist 5.01µM, IMPase inh inconclusive and IMPase Li cell 12.6µM.
`COc1ccc2c(c1)c(=O)oc1cc(O)ccc12` gave NPSR antagonist inactive and IMPase Li cell inactive.
Screening COc1ccc(C2c3ccc4ccccc4c3Oc3ncn(CCN4CCOCC4)c(=N)c32)cc1OC (centres undefined) returned NPSR antagonist inactive.
Cc1ccc(-c2nn(CCC(=O)NN3CCOCC3)c(=O)c3ccccc23)cc1 was read as NPSR antagonist inactive.
Screening C=CCN1C(=O)/C(=C2/Sc3ccc(OC)cc3N2C)SC1=NCc1ccccc1 returned NPSR antagonist inactive and IMPase Li cell 2µM.
For CCCc1nc2ccccc2c(C(=O)OCC(=O)Nc2cccc(S(=O)(=O)N3CCOCC3)c2)c1CC the results were NPSR antagonist inactive, IMPase inh inactive and IMPase Li cell inactive.
Clc1ccccc1-c1nc(NC2CCNCC2)c2ccccc2n1 was read as IMPase Li cell inactive.
For CCc1nc(N[C@@H](Cc2c[nH]c3ccccc23)C(=O)O)c2oc3ccccc3c2n1 the results were NPSR antagonist inactive, IMPase inh inactive and IMPase Li cell inactive.
Screening CS(=O)(=O)c1ncc(Cl)c(C(=O)Nc2ccc3ccccc3c2)n1 returned NPSR antagonist 10µM and IMPase Li cell inactive.
`CN(C)c1ncc2nc(-c3ccc(Cl)cc3)c(=O)n(-c3ccccc3)c2n1` gave IMPase Li cell 2.8µM.
`S=C(Nc1ccccc1)Nc1ccccc1C#Cc1ccccc1` gave IMPase Li cell inactive.
For COc1ccc2c(c1O)C(=O)c1ccccc1C2=O the results were NPSR antagonist inactive and IMPase Li cell inactive.

Source: PubChem BioAssay
